ATG4B inh = inhibitors of human ATG4B cysteine protease | Q9Y4P1 | ATG4B cleavage of LC3-PLA2, NBD-HPC fluorescence, 1 h | inhibition, % at 8.33 µM | hit rate 0.51% among 340,000; in the data active = inhibition above about 40%
Target sequence (Q9Y4P1 whole entry, looked up): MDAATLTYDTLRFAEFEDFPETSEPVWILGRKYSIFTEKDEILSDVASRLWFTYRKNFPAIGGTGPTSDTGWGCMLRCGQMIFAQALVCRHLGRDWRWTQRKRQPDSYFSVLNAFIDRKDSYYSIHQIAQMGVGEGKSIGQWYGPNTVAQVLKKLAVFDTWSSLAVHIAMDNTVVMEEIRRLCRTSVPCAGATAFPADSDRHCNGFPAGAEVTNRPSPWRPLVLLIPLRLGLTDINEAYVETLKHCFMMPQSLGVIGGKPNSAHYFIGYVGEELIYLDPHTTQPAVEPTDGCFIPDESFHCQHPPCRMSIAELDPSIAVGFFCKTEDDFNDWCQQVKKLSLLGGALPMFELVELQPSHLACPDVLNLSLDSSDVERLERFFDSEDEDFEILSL
Efflux pump mplx = inhibitors of Candida antifungal efflux pumps expressed in yeast; S. cerevisiae Candida pump triplex, Nile Red efflux; inhibition, % at 10 µM; hit rate 0.44% among 330,000; AID 485275;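 active = plate passing quality check with inhibition over a set limit, or well fluorescence over plate mean plus 4 SD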;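 note: Nile Red retained in pooled yeast measured as flow cytometry median fluorescence; 0% = buffer negative control and 100% = Enniatin B positive control; higher means more Nile Red kept so more efflux inhibition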
AI-2 QS modul = Vibrio harveyi AI-2 quorum sensing modulation | Vibrio harveyi JMH597 AI-2 luminescence/OD600 ratio, 9 h; hits give low values; strain lacks LuxN and CqsS sensors; 0 = neutral-control median | activity change, % at 7.5 µM | hit rate 0.4% among 300,000; in the data active = activity change below about -75%, passing the limit was not always enough;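 note: luminescence divided by OD600 gain over 9 h not by final OD600 alone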
SUMO Mot1 rescue = SUMOylation pathway inhibition by Mot1-301 growth rescue; hit rate 1% among 320,000; growth rescue, % at 18.8 µM; S. cerevisiae Mot1-301 growth rescue, ATP luminescence, 38.5C; percent above DMSO median, 100 means doubled;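 active = every valid replicate shows activation above 250% relative to neutral control wells; inactive = the rest, any valid replicate at or below 250%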;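 note: OY570 slx delta 5 strain wells were the positive control but not used for scaling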
V-ATPase pH = yeast V-ATPase proton transport regulation by pHLuorin. S. cerevisiae, pHLuorin cytosolic pH fluorescence. response, % at 10 µM. hit rate 0.37% among 350,000; in the data active = response mostly above about 7.3%, no sharp cut-off; inactive = mostly below about 5.4%; note: actives read high
Yeast Mot1 SUMO = inhibits SUMO pathway, affecting Mot1-301 yeast growth | growth activity, percent, % at 42 µM | 2,300 tested, under 10 active | S. cerevisiae Mot1-301 galactose growth, ATP luminescence, 24 h; -100 = growth of slx-deleted rescue strain | shares compounds with SUMO Mot1 rescue | AID 493004;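 active = Signal drops as the depositor expects, and the fitted half-maximal dose is no more than ten times the top valid tested dose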;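 note: more negative values mean stronger growth rescue toward the control strain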
Active calls of the source: *; i = inactive; . = not tested or not shown; + = active, no number. Rows were chosen to be rich in hits. Some 2.5% of all compounds tested hit in one or more screens of this group.

SMILES | ATG4B inh | Efflux pump mplx | AI-2 QS modul | SUMO Mot1 rescue | V-ATPase pH | Yeast Mot1 SUMO
COc1ccccc1CNc1ncnc2c1nnn2Cc1ccccc1 | -6 | 0 | 20 | 514* | 1 | 0
O=C(NCCN1CCOCC1)c1cc(-c2ccc(F)cc2)nc2ccccc12 | 5 | 0 | 1 | 23 | 3 | .
Cc1cc(C)c2c(=O)[nH]cnc2n1 | 9 | 0 | 13 | 997* | 2 | 0
COc1cc(CNCCN(C)C)c(Br)cc1OC1CCCC1 | -13 | 0 | -4 | -15 | 0 | .
CCCCC(=O)Nc1nnc(/C=C/c2ccc(OC)cc2)s1 | -1 | 0 | 16 | 714* | 5 | 0
COC(=O)Cn1cnc2c(nnn2-c2ccc(OC)cc2)c1=O | -11 | 0 | 6 | -9 | 3 | .
CCc1nc2ccccc2c(C(=O)OCC(=O)N2CC(C)OC(C)C2)c1C (configuration not stated) | -11 | 0 | 4 | 10 | 0 | .
O=S(=O)(Nc1cccc2cn[nH]c12)c1ccc(F)cc1 | 10 | 0 | -6 | 790* | 2 | 1
COc1ccc(CNC(=O)CN2C(=O)COc3ccc(S(=O)(=O)N4CCCCC4)cc32)cc1 | -3 | 0 | 29 | -20 | 3 | .
O=C1CCCN1CCC(=O)N1CCCC(CO)(Cc2ccccc2)C1 (configuration not stated) | -7 | 0 | 5 | -3 | -1 | .
Fc1ccc(-c2cc(C(F)(F)F)nc(NCc3cccs3)n2)cc1 | 14 | 0 | 7 | 458* | 1 | 1
O=C(c1ccc([N+](=O)[O-])cc1)N1CCN(c2ncc(Br)cn2)CC1 | -6 | 0 | 19 | 656* | 2 | 0
CN1CCCC(n2nc(Cc3ccc(Cl)cc3)c3ccccc3c2=O)CC1 (configuration not stated) | 5 | 0 | 8 | 396* | -4 | 0
O=C(c1cc(-c2ccccc2O)on1)N1CCc2ccccc2C1 | 32 | -1 | -72 | 4 | -1 | .
Cc1cc(=O)oc(C)c1C(=O)Nc1ccc(Cl)cn1 | -3 | 0 | 20 | 421* | 0 | 0
O=C(Nn1cnc2ccccc2c1=O)c1ccccc1Cl | 4 | 0 | -4 | -10 | -2 | .
CC(=O)Nc1ccc(S(=O)(=O)NCC2CCCO2)cc1 (configuration not stated) | 3 | 0 | -3 | 5 | 2 | .
COc1ccc2c(c1)[C@H]1[C@H](CO2)[C@H](c2ccccc2)[C@]2(C)C(=O)Nc3cc(Cl)ccc3C(=O)N12 | 2 | 0 | . | 107 | 0 | .
CN1C(=O)/C(=C/c2ccc(OCc3ccccc3F)cc2)NC1=S | 5 | 0 | 24 | 375* | 3 | 0
Cc1ccc(NC(=O)COC(=O)c2ccc([N+](=O)[O-])s2)c(C)c1 | -15 | 0 | 19 | 12 | 0 | .
CC(=O)c1c(N2CCN(c3ccc(F)cc3)CC2)nc(=S)n(Cc2ccccc2)c1C | 12 | 0 | 0 | -7 | 2 | .
N#CC(C#N)=C1C=CC=CN1/C(=C\c1ccccc1Cl)C(=O)c1ccccc1 | -11 | 0 | . | 600* | -1 | -2
CCOC(=O)CC(=O)Nc1ccccc1C(=O)O | -8 | 0 | 18 | -5 | -8 | .
Oc1ccc(N=Nc2n[nH]c(-c3ccccc3)n2)cc1 | -5 | 0 | 30 | -18 | -4 | .
CC(=O)c1cccc(CN2CCCC(N3CCN(c4ccccc4F)CC3)C2)c1 (configuration not stated) | 17 | 0 | 4 | 796* | 4 | 0
COc1cc(OC)cc(C(=O)NNc2nc3cc4c(cc3s2)OCO4)c1 | -15 | 0 | -18 | -1 | -1 | .
CCn1cc(CCCC(=O)NCc2ccccc2OC)c2ccccc21 | 13 | 0 | 33 | 888* | 2 | 0
Cc1cccn2c(=O)c3cc(C(=O)NCCc4ccccc4)sc3nc12 | 1 | 1 | 13 | 798* | 2 | 0

From PubChem BioAssay
